Structures are written as SMILES. Values joined by “and” are separate entries in the source; they are usually repeats but may differ in a detail not shown here. Equal entries are not always repeated. The panel holds about 83,000 compounds, 20% with a hit somewhere; the sample as a whole holds those more often.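 The test compound was applied at a single concentration to cells in 96-well plates for 48 hours, and percent growth was recorded.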 Active and inactive are the calls of the source. Rule for the calls: active = growth percent below 10; inactive = the rest.

The subject of this test is MDA-MB-468 breast. Kind of test: NCI-60 one-dose screen, 48 h (100 = growth as untreated, 0 = no growth, -100 = all killed). Particulars: 10 µM unless noted.
As to `CC(C)[C@@H]1NC(=O)[C@]2(C)CSC(=N2)c2csc(n2)CNC(=O)C[C@@H](/C=C/CCS)OC1=O`, the growth is 30% (inactive).
The result for `CCN(CC)c1ccc2c(c1)OC(N)=C(C#N)C2c1cc(OC)c2c(c1)OCO2` (stereo not drawn) reads -9.24% (active).
The result for `CC(C)c1cccc(C(C)C)c1O` reads 101% (inactive) and 94.3% (inactive).
In the case of `ClCCN(CCCl)c1ccc(C=NCCc2c[nH]c3ccccc23)cc1` it was -16.7% (active).
On to `O=C1Nc2ccccc2C2c3cccn3-c3ccccc3CN12` (stereo not drawn), for which the growth was 30.5% (inactive).
In the case of `O=c1[nH]c2ccccc2n1C1CCN(CCCC(c2ccc(F)cc2)c2ccc(F)cc2)CC1` it was 33% (inactive).
For the compound `COc1cc2c(O[C@@H]3OC[C@H](O)[C@H](O)[C@H]3O)c3c(c(-c4ccc5c(c4)OCO5)c2cc1OC)C(=O)OC3`, the growth is 59.3% (inactive).
For `CC1(C)N=C(N)N=C(N)N1c1ccc(OCCCNC(=O)Nc2ccc(S(=O)(=O)F)cc2)c(Cl)c1`, the growth is 14.6% (inactive).
Turning to `c1ccc2c(c1)sc1ccccc12`, the growth is 97.2% (inactive).
The result for `CCC1CN1CCCCN1CC1CC` (stereo not drawn) reads 101% (inactive); that for `C/C(=C\c1ccc(Cl)c(Cl)c1)[N+](=O)[O-]`, -77.9% (active) and 93.8% (inactive); that for `Cc1ccc(C(Cc2ccccc2)NCCO)cc1` (stereo not drawn), 96.7% (inactive).
In the case of `CC(=O)O[C@@H]1[C@@H]2O[C@H]2[C@@](C)(O)C(=O)[C@@H](C)C/C=C/[C@H]2[C@@H]3O[C@]3(C)[C@@H](C)C3[C@H](Cc4ccccc4)NC(=O)[C@@]312` (stereo partly drawn) it was 56.8% (inactive); in that of `C[CH2][Hg][S]c1ccccc1C(=O)O`, -86.6% (active).
As to `Oc1ccc2c3c1OC1[C@@H](O)CC[C@@]4(O)[C@@H](C2)N(CC2CCC2)CC[C@]314` (stereo partly drawn), the growth was 99.8% (inactive).
In the case of `O=C1C(=Cc2cn(Cc3ccccc3)c3ccccc23)C(=O)N(Cc2ccccc2)C(=O)N1Cc1ccccc1` it was -71.8% (active); in that of `CC[C@H](C)[C@H](NC(=O)c1nccn1C)C(=O)N(C)[C@H](C[C@@H](OC(C)=O)c1nc(C(=O)N[C@@H](Cc2ccccc2)C[C@H](C)C(=O)OC)cs1)C(C)C`, 25.7% (inactive).
The result for `CCCCCCCCCC(=O)N[C@@](C)(CC)C(=O)N1CCC[C@H]1C(=O)N[C@@H](CC(C)C)C(=O)N[C@@](C)(CC)C(=O)N[C@@H](CCC(N)=O)C(=O)N[C@H](CCC(N)=O)C(=O)NC(C)(C)C(=O)NC(C)(C)C(=O)N[C@@H](CCC(N)=O)C(=O)N[C@H](CC(C)C)C(=O)N[C@H](CO)CC(C)C` reads -94.7% (active) and -92.4% (active); that for `CC(C)(C)[Si](C)(C)OC1[C@@H](O[Si](C)(C)C(C)(C)C)[C@@H](CNC(=O)NC(=O)CF)O[C@H]1n1cnc2c(NC(=O)Nc3ccccc3)ncnc21` (stereo partly drawn), 90.5% (inactive); that for `Nc1cccnc1`, 130% (inactive).
In the case of `CC1=C[C@H]2O[C@@H]3C[C@@H](O)[C@](C)([C@@]2(C)CC1)[C@@]31CO1` it was 28.7% (inactive); in that of `Oc1cc(N2CC2)c(O)cc1N1CC1`, -62.7% (active).
As for `CNC(=O)Oc1cccc(N(C)C)c1`, the growth was 92.7% (inactive).
The result for `c1ccc(Nc2nc(-c3ccccc3)c[se]2)cc1` reads 49.8% (inactive).
The result for `CC[C@H](C)[C@H](NC(=O)c1ccccn1)C(=O)N(C)[C@H](C[C@@H](OC(C)=O)c1nc(C(=O)N[C@@H](Cc2ccccc2)C[C@H](C)C(=O)OC)cs1)C(C)C` reads -7.06% (active); that for `N#[N+]c1cnc([O-])[nH]c1=O`, 88.4% (inactive).
As to `CC(=O)O[C@H]1CC[C@@]2(C)C(=CC[C@H]3[C@@H]4C[C@@H](N5CC5)[C@H](C(C)=O)[C@@]4(C)CC[C@@H]32)C1`, the growth was 79% (inactive).
In the case of `CC(=O)O[C@H]1CCC2C3CCC4=C/C(=N/O)CCC4(C)C3CCC21C` (stereo partly drawn) it was 97.7% (inactive); in that of `Nc1c(F)cc(-c2nc3cc(F)ccc3[se]2)cc1F`, -39.8% (active); in that of `O=C(Nc1ccc(Cl)cc1)Nc1nccs1`, 16.4% (inactive).
The result for `COc1ccc(C2=N[C@@H](Cc3ccccc3)C(=O)Nc3ccsc32)cc1` reads 8.23% (active); that for `C[C@]12CC[C@@H]3C4=C(CC[C@H]3[C@@H]1CC[C@@H]2O)CC(=O)CC4`, 101% (inactive).
In the case of `O=Cc1cn(Cc2ccccc2)c2ccccc12`, the growth was 2.33% (active).
The result for `O=C1C(Cl)=C(N2CCOCC2)C(=O)c2ccccc21` reads -81% (active); that for `[Cl][Hg][n]1c(-c2ccco2)nc2ccccc21`, 94.4% (inactive); that for `N#CCc1ccccc1`, 101% (inactive).
`C[S+]1C=Cc2ccccc2C1c1ccc(Cl)cc1` (stereo not drawn): the growth is -40.7% (active).
The result for `Nc1ccc2c(c1)Cc1cc(N)ccc1-2` reads 67.3% (inactive).

Values taken from PubChem BioAssay (NCI).
